Test results published in PubChem BioAssay (NCI).
About 83,000 compounds went through this panel and 20% of them were active in at least one assay; those are over-represented in the sample as a whole.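 Growth was measured after 48 h exposure to one concentration of compound in 96-well plates. Values under 10 count as active.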 A number with no mark means an inactive call. The source made the active and inactive calls.

How the values were obtained:
Test in all cases: NCI-60 one-dose screen, 48 h (100 = growth as untreated, 0 = no growth, -100 = all killed)
Details in all cases: 10 µM unless noted
SR leukemia = test system: SR leukemia
RPMI-8226 leukemia = test system: RPMI-8226 leukemia
OVCAR-8 ovarian = test system: OVCAR-8 ovarian
OVCAR-5 ovarian = test system: OVCAR-5 ovarian
OVCAR-4 ovarian = test system: OVCAR-4 ovarian
SK-OV-3 ovarian = test system: SK-OV-3 ovarian
OVCAR-3 ovarian = test system: OVCAR-3 ovarian
HS 578T breast = test system: HS 578T breast
NCI/ADR-RES ovarian = test system: NCI/ADR-RES ovarian
T-47D breast = test system: T-47D breast
MDA-MB-435 melanoma = test system: MDA-MB-435 melanoma
SW-620 colon = test system: SW-620 colon
MCF7 breast = test system: MCF7 breast
HCT-116 colon = test system: HCT-116 colon
HCC-2998 colon = test system: HCC-2998 colon
KM12 colon = test system: KM12 colon
IGROV1 ovarian = test system: IGROV1 ovarian
BT-549 breast = test system: BT-549 breast

SMILES	growth (SR leukemia)	growth (RPMI-8226 leukemia)	growth (OVCAR-8 ovarian)	growth (OVCAR-5 ovarian)	growth (OVCAR-4 ovarian)	growth (SK-OV-3 ovarian)	growth (OVCAR-3 ovarian)	growth (HS 578T breast)	growth (NCI/ADR-RES ovarian)	growth (T-47D breast)	growth (MDA-MB-435 melanoma)	growth (SW-620 colon)	growth (MCF7 breast)	growth (HCT-116 colon)	growth (HCC-2998 colon)	growth (KM12 colon)	growth (IGROV1 ovarian)	growth (BT-549 breast)
CC(C)CN(C(=O)c1ccc(Cl)cc1)c1c(N)n(CC(C)C)c(=O)[nH]c1=O	64.1%	84.8%	93.8%	88.3%	107%	26.8%	115%	84.8%	101%	105%	112%	100%	95%	96.2%	106%	102%		
CCNC(=O)c1[nH]cc(-c2ccc(OC)cc2)c1-c1cc(OC)cc(OC)c1	92.6%	87.7%	93.4%	99.6%	81.4%	145%	83.5%	87.1%	86.9%		84.3%	101%	99.5%	82.3%	102%	89.9%	80.3%	90.2%
OC1(c2ccc(Cl)c(C(F)(F)F)c2)CCN(CCCC(c2ccc(F)cc2)c2ccc(F)cc2)CC1	-44.2% (active)	-22% (active)	-71.7% (active)	-46.9% (active)	-10.8% (active)		-99.9% (active)	-47% (active)	-59.8% (active)	-62.1% (active)	-91.6% (active)	-100% (active)	-90.3% (active)	-92.3% (active)	-97.2% (active)	-99.2% (active)	-57.2% (active)	-92.8% (active)
COc1ccc(-c2nn(Cc3ccccc3)c3c2-c2oncc2CC3)cc1OC	63.2%	98.5%	89%	103%	86.8%	137%	113%		82.6%	84.8%	95.2%	118%	87.7%	107%	107%	99.6%	124%	92.7%
COc1c(Cl)cc(Cl)c2ccc(C=C3C(=O)N(C)C(=O)N(C)C3=O)nc12	93.2%	102%	111%	111%		101%	104%	104%	106%	100%	102%	105%	94.9%	-46.6% (active)	101%	101%	114%	90.4%
CC1NC(=S)NC(=O)/C1=C/c1cc(=O)oc2c1ccc1ccccc12 (centres undefined)	94%	102%	87.5%	105%		94.4%	100%	94.4%	92.7%	93.4%	105%	95.5%	89.9%	91.8%	105%	99.6%	91.9%	87.7%
CC(=O)OC1CCC2(C)C(CCC3C4CC=C(C(C)=O)C4(C)OC(=O)CC32)C1 (centres undefined)	-48.4% (active)	-31.7% (active)	-20.4% (active)	75.1%		109%	-36.2% (active)	75.1%	37.5%	17.4%	20.4%	-48.7% (active)	11.2%	-98.9% (active)	73.8%	81.6%	61.5%	28.8%
NC(=S)N/N=C/c1ccc(OC(=O)COc2cc(Cl)c(Cl)cc2Cl)cn1	1.38% (active)	76.4%	26.1%	115%		99.5%	59.2%	114%	26.9%	49.3%	71.7%	59.6%	28.5%	67.9%	63.7%	70.9%	63.8%	64.3%
CC(=O)N1N=C(c2cccc(Nc3ccncc3)c2)CC1c1ccc2c(c1)OCO2 (centres undefined)	31.5%	78.3%	91.4%	94.1%		78.3%	96%	80%	97.2%	74.1%	35.1%	86.2%	71.4%	-52.3% (active)	94.2%	88.2%	91.9%	-44.5% (active)
O=c1[nH]c(=O)[nH]c(=S)[nH]1	106%	106%	101%	102%		111%	119%	99.3%	105%	98.9%	103%	102%	97.8%	98.5%		102%	102%	103%
C/C(=C(/c1ccccc1)c1ccc(OCC(O)CNCCN2CCOCC2)cc1)c1ccccc1 (centres undefined)	0.691% (active)	20.4%	78.2%	76.2%		95.4%	77.9%	70.5%	80.2%	89.3%	-63.8% (active)	49%	44.6%	106%	-59.6% (active)	54.3%	63.3%	105%
COc1ccc(C(=O)c2cc3c(N)c(C(=O)Nc4cccc(Cl)c4)sc3nc2C)cc1	-18.2% (active)	9.77% (active)	27.1%	49.3%		44%	0.514% (active)	18.5%	8.84% (active)	43.8%	-35.2% (active)	35.4%	26.5%	14.9%	18.3%	22.1%	47.9%	78.1%
COc1ccc(-c2nc(N=Nc3c(O)[nH]c4ccccc34)nc(N3CCOCC3)c2C#N)cc1	41.7%	60.2%	44.2%	81.9%		66.8%	67.4%	47.5%	59.7%	65.4%	79.1%	66.8%	60.6%	29.7%	95%	73.4%	87.8%	62.8%
OC(c1ccccc1)c1ccccn1 (centres undefined)	99.1%	101%	95.9%	108%		92%	105%	91%	110%	87.4%	104%	102%	102%	103%	104%	102%	106%	93.4%
COc1cc(-c2nc3occn3c2-c2ccnc(NCCNS(=O)(=O)c3ccc(Cl)cc3)n2)ccc1F	71.9%	48.8%	85.4%	118%		67.3%	114%	77.8%	82.2%	51.6%	62.2%	109%	65.5%	63.6%	103%	86.9%	64.6%	95.5%
Fc1ccc(C2CC(c3cccc(Nc4ccncc4)c3)=NN2c2ccc(Cl)cc2)cc1 (centres undefined)	4.4% (active)	28%	22.6%	88.8%		80.9%	67.8%	79.9%	66.8%	80.9%	-6.55% (active)	-74% (active)	6.6% (active)	101%	16.7%	19.5%	44.3%	105%
CC(O)/C=C/C=C/C(O)CC/C=C/C(=O)NCC(C)(C)O (centres undefined)	66.4%	100%	93.3%	113%		111%	115%	99.8%	109%	86.2%	110%	118%	78.2%	93.5%	90.6%	102%	117%	109%
Cc1ccc(C2CC(c3cccc(Nc4ccncc4)c3)=NN2c2ccc(Cl)cc2)cc1 (centres undefined)	-12.4% (active)	-46% (active)	-35% (active)	-100% (active)		-92.3% (active)	-91.1% (active)	-55.9% (active)	-63% (active)	-47.9% (active)	-84.7% (active)	-46.9% (active)	-73.4% (active)	-80.1% (active)	-93.4% (active)	-89.3% (active)	-92.7% (active)	96.5%
